Results on 54 molecules are retold here after PubChem BioAssay AID504834 (National Center for Advancing Translational Sciences (NCATS), 2011).

Molecules are shown by their SMILES. Out of some 320,000 compounds screened, about 22,000 (6.9%) were called active. About 27% were inconclusive and are not listed. This is one part of a sample in which actives are shown more often than they occur. Values without a mark were called inactive. Calls come from the whole dose curve; as a rule, active = well fitted inhibition curve with a large enough effect; inconclusive = small, poorly fitted or top-dose-only effect, or another doubt; inactive = no such curve, though single readings can be large or run the other way.
% is set by controls: 0 for no effect and ±100 for the full control effect; potency is the fitted concentration of half-maximal effect.

This test is described as follows: Primary qHTS for delayed death inhibitors of the malarial parasite plastid, 96 hour incubation. As to conditions: P. falciparum luciferase reporter growth; series mostly up to 28.7 µM; activity change, negative = inhibition: at the top concentration. The gist of the method: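 Compounds incubated with erythrocytes infected by luciferase-expressing P. falciparum (2% hematocrit, 0.05% parasitemia final) for 96 hours, 37 C in 5% CO2. Growth inhibition scored as decreased luciferase luminescence.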
In the case of `CCc1ccc(C2C(C#N)=C(N)Oc3n[nH]c(CC(=O)OC)c32)cc1` (centres undefined), the “activity change, negative = inhibition” value was -3.61%.
In the case of `COc1ccc(N2CCN(S(=O)(=O)c3ccc4c(c3)NC(=O)C(C)C(=O)N4)CC2)cc1` (centres undefined), the “activity change, negative = inhibition” value was 10.7%.
On the same count and under the same terms, in the case of `Cc1cc(OCC(=O)Nc2c(C)n(C)n(-c3ccccc3)c2=O)ccc1[N+](=O)[O-]` it was -12.6%; in that of `O=C(c1ccc(OC2CCN(C/C=C/c3ccc(F)cc3)CC2)cc1)N1CCCCC1`, 27%; in that of `Cc1ccc(NC(=O)CN(C)C(=O)Cn2nnc(-c3ccccc3)n2)cc1`, 28%.
In the case of `COc1ccc(C(=O)Nc2ccc3c(c2)OCO3)cc1OC`, the “activity change, negative = inhibition” value is 155%.
For `O=C(O/N=C(/c1ccccc1)c1ccncc1)c1ccccc1[N+](=O)[O-]`, the “activity change, negative = inhibition” value was 8.43%.
Regarding `Cc1ccc(OCc2nnc(SC3CCc4ccccc4C3=O)n2C)cc1` (centres undefined), the Potency is 13.1 µM (active).
With `O=C(Nc1ncccc1O)c1ccc(S(=O)(=O)N2CCCC2)cc1`, the Potency was 2.08 µM (active).
Turning to `COc1ccc(-c2n[nH]c3c2CN(C(=O)c2ccc(F)cc2)CC3)cc1`, the “activity change, negative = inhibition” value is 52%.
Consider `COC(=O)[C@@H]1CC(O)CN1C(=O)C12CC3CC(CC(C3)C1)C2` (some centres undefined), for which the “activity change, negative = inhibition” value is 31.1%.
As to `CCC(=O)c1ccc(OCC(=O)OCC(=O)N2CCc3ccccc3C2)cc1`, the “activity change, negative = inhibition” value was -1.61%.
As to `CC(=O)Nc1ccc(NC(=O)C2CCCN2S(=O)(=O)c2cccc(C(F)(F)F)c2)cc1` (centres undefined), the “activity change, negative = inhibition” value is 6.66%.
For the molecule `C=C1c2c(Cl)ccc(O)c2C(O)=C2C(=O)[C@]3(O)C(O)=C(C(N)=O)C(=O)[C@@H](N(C)C)[C@@H]3[C@@H](O)C12` (some centres undefined), the Potency was 0.738 µM (active).
For `CS(=O)(=O)C1=NN2C(=N)/C(=C\c3ccc(OCCOc4ccccc4)cc3)C(=O)N=C2S1`, the “activity change, negative = inhibition” value is 325%.
With `Cc1ccc(S(=O)(=O)NC(=O)c2cccc(C)c2)cc1`, the “activity change, negative = inhibition” value was 24%.
The same measure, in the same setting: in the case of `Cc1ccc(C(=O)Nc2ccn(C)n2)cc1` it was 33.8%.
Consider `CCOC(=O)N1CCN(CC(=O)Nc2ccc(F)cc2)CC1`, for which the “activity change, negative = inhibition” value was 232%.
Turning to `COc1cccc(C2CC(c3cccs3)=NN2C(=O)CSC2=NCCS2)c1OC` (centres undefined), the Potency is 6.57 µM (active).
For the molecule `CC1(C)C(C=C(Cl)Cl)C1C(=O)NC(O)C(=O)c1ccccc1` (centres undefined), the “activity change, negative = inhibition” value was 21.7%.
Regarding `COc1ccc(-c2nn(-c3ccccc3)cc2/C=C\C(=O)Nc2ccc(C(=O)O)cc2)cc1`, the “activity change, negative = inhibition” value is 23.8%.
Turning to `Nc1nonc1-n1nnc(C(=O)N/N=C\c2ccncc2)c1CN1CCCCC1`, the “activity change, negative = inhibition” value is 79%.
Regarding `COc1ccc(S(=O)(=O)N2CCOCC2)cc1NC(=O)COc1ccccc1`, the “activity change, negative = inhibition” value was -0.938%.
Consider `O=[N+]([O-])c1ccc(N2CCN(CC(O)COc3ccccc3)CC2)cc1` (centres undefined), for which the “activity change, negative = inhibition” value was 17.6%.
On to `O=C(O)C1CC(=O)N(Cc2cccnc2)C1` (centres undefined), for which the “activity change, negative = inhibition” value was -6.43%.
On the same count and under the same terms, in the case of `Cc1c(Cl)cccc1NC(=O)CCC(=O)N/N=C/c1ccco1` it was 0.368%; in that of `O=c1cc(-c2ccccc2)nc(N2CCCCC2)[nH]1`, -15.8%; in that of `Cc1ccccc1NC(=O)c1cc(S(=O)(=O)Nc2cccc(C(=O)O)c2)ccc1Cl`, 0%.
`C/C(=N\N=C(N)N)c1ccc(Cl)cc1`: the Potency was 4.15 µM (active).
As for `Cn1c(=O)c2c(-c3cccc(Br)c3)c(C#N)c(N)nc2n(C)c1=O`, the “activity change, negative = inhibition” value was 23.3%.
`Cc1ccc(S(=O)(=O)NCc2nc3ccccc3c(=O)n2N)cc1`: the “activity change, negative = inhibition” value is 19%.
Take `CN(C(=O)COC(=O)CNC(=O)C12CC3CC(CC(C3)C1)C2)c1ccccc1`: the “activity change, negative = inhibition” value was 9.76%.
As for `CC(C)NC(=O)N1CCN(c2ccncc2S(=O)(=O)N2CCCCC2)CC1`, the “activity change, negative = inhibition” value was -11%.
For the molecule `CCOCCCNC(=O)c1cn(CC(C)C)c(=O)c2c1c1ccccc1n2C`, the “activity change, negative = inhibition” value is 0.401%.
On to `Cc1cccc(NS(=O)(=O)c2cc(Cl)ccc2Cl)n1`, for which the Potency was 2.94 µM (active).
Take `Cc1ccc(C)c(NC(=O)CN(C)C(=O)c2ccc3ncsc3c2)c1`: the “activity change, negative = inhibition” value is 0%.
For `CCCc1cc(=O)[nH]c(SCC(=O)Nc2sc3c(c2C#N)CCCC3)n1`, the “activity change, negative = inhibition” value was 16.2%.
As to `Cc1c(NC(=O)Nc2cccc([N+](=O)[O-])c2)c(=O)n(-c2ccccc2)n1C`, the Potency is 3.7 µM (active).
As for `Cc1cccc(OCCNC(=O)CSc2ccc(C(F)(F)F)cc2[N+](=O)[O-])c1`, the “activity change, negative = inhibition” value was 331%.
The same measure, in the same setting: in the case of `CC(=O)C1=C(C)NC(=O)NC1c1ccc2c(c1)OCO2` (centres undefined) it was 42.1%.
`CCN(C(=O)c1ccc(Br)cc1)c1ccccc1`: the “activity change, negative = inhibition” value is 6.13%.
Consider `CCCCN(C(=O)C(CCSC)N1C(=O)c2ccccc2C1=O)c1c(N)n(CCC)c(=O)[nH]c1=O` (centres undefined), for which the “activity change, negative = inhibition” value was -27.8%.
Take `COc1ccc(OC)c(C(O)c2nc3ccccc3n2C)c1` (centres undefined): the “activity change, negative = inhibition” value is -5.13%.
Consider `Cc1ccc(C(=O)NCCN2CCOCC2)cc1C`, for which the Potency was 7.38 µM (active).
In the case of `CC1CCN(C(=O)c2ccc3c(c2)NC(=O)CN3)CC1`, the “activity change, negative = inhibition” value is 29.3%.
With `O=C(O)C1CCCN(S(=O)(=O)c2cccc3cccnc23)C1` (centres undefined), the Potency is 2.08 µM (active).
In the case of `O=C(NCCc1ccccc1)C1CC1`, the “activity change, negative = inhibition” value is 24.6%.
Still for that read-out and setting: for `Cc1cc(OCC(=O)N(C)c2c(N)n(Cc3ccccc3)c(=O)[nH]c2=O)c(C(C)C)cc1Cl` the value was 0.877%; for `Cc1ccc(-c2nn(-c3ccccc3)cc2C(=O)NCCCN2CCCC2=O)cc1`, -20.1%.
Regarding `CCOC(=O)c1sc(NC(=O)CSc2nc3c(c(=O)n2-c2ccccc2)SCC3)c(C(=O)OCC)c1C`, the Potency was 3.7 µM (active).
As to `CC(=O)Nc1ccc(C(=O)Nc2nc(-c3cc(C)n(Cc4ccccc4)c3C)cs2)cc1`, the Potency is 4.15 µM (active).
Take `COc1cccc2cc(C(=O)N3CCN(C(=O)c4ccccc4)CC3)c(=O)oc12`: the “activity change, negative = inhibition” value is 6.51%.
With `COCCCn1c(SCC(=O)Nc2oc(C)c3c(C)n[nH]c(=O)c23)nc2sc3c(c2c1=O)CCC3`, the “activity change, negative = inhibition” value was -3.96%.
On the same count and under the same terms, for `COc1ccccc1CCC(=O)NNC(=O)c1ccncc1` the value was -3.56%.
